# Data taken from PubChem BioAssay (Tox21).
# Several values for one entry are separate records, joined by “and”; a condition that tells them apart may be missing. Equal values may be shown once. Inconclusive results are not listed. A call without a number means that no potency is given here. Some compounds were tested as several samples or in several runs, with calls that do not always agree. Activity calls are given as the source filed them. The call rests on the fitted dose curve; in most records, active means well fitted curve in the direction sought with a large enough effect in the repeat runs; inconclusive means weak or mixed curves; inactive means no such curve, though single readings can be large; an effect the other way counts as inactive or inconclusive.
# Experiment: qHTS assay to identify small molecule HDAC inhibitors - cell viability counter screen (AID 1259365); further: nearly all actives have a fitted effect of over 50% in size
# Conditions: HCT-116 viability, CellTiter-Glo ATP luminescence, 2 h; series mostly up to 92.4 µM; activity change, negative = cytotoxicity: at the top concentration
# Method in brief: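 Wild-type HCT-116 cells were seeded at 1,500 per well, incubated overnight at 37 C, then exposed to compounds in DMSO for 2hr. Viability was read by CellTiter-Glo luminescence after 30min at room temperature.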
row,SMILES,outcome
1,CCC(C)(C)c1ccc(O)cc1,inactive
2,Nn1cnnc1,inactive
3,NC(=S)Nc1ccccc1,inactive
4,Nc1ccncc1,inactive
5,CC(O)CCO (stereo not drawn),inactive
6,Oc1c(Cl)c(Cl)c(Cl)c(Cl)c1Cl,inactive
7,CCOc1cc(Oc2ccc(C(F)(F)F)cc2Cl)ccc1[N+](=O)[O-],inactive
8,CCOc1cc(C=O)ccc1O,inactive
9,CC(C)c1ccc(CO)cc1,inactive
10,CCOC(=O)C(C)OC(=O)c1cc(Oc2ccc(C(F)(F)F)cc2Cl)ccc1[N+](=O)[O-] (stereo not drawn),inactive
11,Clc1nc(Cl)nc(Cl)n1,inactive
12,O=C1C=CC(=O)C=C1,inactive
13,CCOCN(C(=O)CCl)c1c(C)cccc1CC,inactive
14,C=CCc1ccc(OC)cc1,inactive

# Experiment: qHTS assay to identify small molecule agonists of the sonic hedgehog signaling (Shh) pathway - cell viability counter screen (AID 1259366); further: nearly all actives have a fitted effect of over 50% in size; further: potency means the concentration at half of the fitted maximal effect
# Conditions: NIH/3T3 Gli1-Luc viability, CellTiter-Fluor, 24 h; series mostly up to 92.4 µM; viability change, negative = cytotoxic: at the top concentration
# Method in brief: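 NIH/3T3-derived 3T3 Gli1-Luc cells (stable Gli1-responsive firefly luciferase reporter) were seeded, rested 4 hr at 37 C/5% CO2, then exposed to compounds in DMSO for 24 hr; viability was read by CellTiter-Fluor fluorescence in the same wells.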
SMILES,Potency,"viability change, negative = cytotoxic"
CCCCC(CC)COC(=O)c1ccc(C(=O)OCC(CC)CCCC)c(C(=O)OCC(CC)CCCC)c1 (stereo not drawn),inactive,–
C[C@]12CCC(=O)C(O)=C1CC[C@@H]1[C@@H]2CC[C@]2(C)C(=O)CC[C@@H]12,inactive,–
Oc1cc(Cl)ccc1Oc1ccc(Cl)cc1Cl,31.4 µM (active) and inactive,–
CCC(C)(c1ccc(O)cc1)c1ccc(O)cc1,–,-22% (inactive)
O=C(NC(=O)c1c(F)cccc1F)Nc1ccc(Cl)cc1,inactive,–
c1cc(OCC2CO2)ccc1Cc1ccc(OCC2CO2)cc1 (stereo not drawn),27.3 µM (active),–
C#CCOS(=O)OC1CCCCC1Oc1ccc(C(C)(C)C)cc1 (stereo not drawn),24.4 µM (active) and 54.5 µM (active),–
CCN(CC)C(=O)SCc1ccc(Cl)cc1,inactive,–
CC(C)Oc1cc(-n2nc(C(C)(C)C)oc2=O)c(Cl)cc1Cl,inactive,–
O=C(Nc1ccc(Br)cc1)c1cc(Br)cc(Br)c1O,30.5 µM (active),–
CNC(=O)Oc1cccc2c1OC(C)(C)O2,inactive,–
CC(C)=CC1C(C(=O)OCc2coc(Cc3ccccc3)c2)C1(C)C (stereo not drawn),inactive,–
NNC(N)=S,45 µM (active),–
Nc1cccnc1,inactive,–
CN(C)c1ccc(C(=O)c2ccc(N(C)C)cc2)cc1,–,-8.08% (inactive)
N#Cc1cc(Br)c(O)c(Br)c1,–,29% (inactive)
CCN(CC)C(=O)/C(Cl)=C(\C)OP(=O)(OC)OC,inactive,–
Oc1cc(Cl)c(Cl)cc1Cl,inactive,–
CCOC(=S)S,38.6 µM (active) and 20.6 µM (active),–

SMILES,Potency,"viability change, negative = cytotoxic"
COP(=S)(OC)Oc1ccc([N+](=O)[O-])cc1,inactive,–
O=S(=O)(Oc1ccc(Cl)cc1)c1ccc(Cl)cc1,inactive,–
N#CC(Br)Br,inactive,–
CCOP(=S)(OCC)O/N=C(\C#N)c1ccccc1,inactive,–
CCC(C)(C)c1ccc(O)cc1,inactive,–
Nn1cnnc1,inactive,–
NC(=S)Nc1ccccc1,inactive,–
Nc1ccncc1,inactive,–
CC(O)CCO (stereo not drawn),inactive,–
Oc1c(Cl)c(Cl)c(Cl)c(Cl)c1Cl,inactive,–
CCOc1cc(Oc2ccc(C(F)(F)F)cc2Cl)ccc1[N+](=O)[O-],inactive,–
CCOc1cc(C=O)ccc1O,inactive,–
CC(C)c1ccc(CO)cc1,inactive,–
CCOC(=O)C(C)OC(=O)c1cc(Oc2ccc(C(F)(F)F)cc2Cl)ccc1[N+](=O)[O-] (stereo not drawn),inactive,–
Clc1nc(Cl)nc(Cl)n1,–,0.929% (inactive)
O=C1C=CC(=O)C=C1,inactive,–
CCOCN(C(=O)CCl)c1c(C)cccc1CC,57.7 µM (active) and 30.6 µM (active),–
C=CCc1ccc(OC)cc1,inactive,–

# Experiment: qHTS assay to identify small molecule antagonists of the sonic hedgehog signaling (Shh) pathway - cell viability counter screen (AID 1259367); further: nearly all actives have a fitted effect of over 55% in size; further: potency means the concentration at half of the fitted maximal effect
# Conditions: NIH/3T3 Gli1-Luc viability, CellTiter-Fluor, 24 h; series mostly up to 92.4 µM; viability change, negative = cytotoxic: at the top concentration
# Method in brief: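 CellTiter-Fluor signal in conditioned medium-stimulated 3T3 Gli1-Luc cells, 23 hr compound exposure, 37C.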
SMILES,Potency,"viability change, negative = cytotoxic"
CCCCC(CC)COC(=O)c1ccc(C(=O)OCC(CC)CCCC)c(C(=O)OCC(CC)CCCC)c1 (stereo not drawn),inactive,–
C[C@]12CCC(=O)C(O)=C1CC[C@@H]1[C@@H]2CC[C@]2(C)C(=O)CC[C@@H]12,inactive,–
CCC(C)(c1ccc(O)cc1)c1ccc(O)cc1,–,-15.7% (inactive)
c1cc(OCC2CO2)ccc1Cc1ccc(OCC2CO2)cc1 (stereo not drawn),61.1 µM (active),–
CCN(CC)C(=O)SCc1ccc(Cl)cc1,inactive,–
CNC(=O)Oc1cccc2c1OC(C)(C)O2,inactive,–
NNC(N)=S,20.1 µM (active) and 61.1 µM (active),–
CN(C)c1ccc(C(=O)c2ccc(N(C)C)cc2)cc1,inactive and 21.7 µM (active),–
N#Cc1cc(Br)c(O)c(Br)c1,inactive,–
CCOC(=S)S,30.6 µM (active) and 25.9 µM (active),–
COP(=S)(OC)Oc1ccc([N+](=O)[O-])cc1,inactive,–
O=S(=O)(Oc1ccc(Cl)cc1)c1ccc(Cl)cc1,inactive,–
N#CC(Br)Br,inactive,–
Nn1cnnc1,inactive,–
CC(O)CCO (stereo not drawn),inactive,–
CCOc1cc(Oc2ccc(C(F)(F)F)cc2Cl)ccc1[N+](=O)[O-],inactive,–
CCOc1cc(C=O)ccc1O,inactive,–
CCOC(=O)C(C)OC(=O)c1cc(Oc2ccc(C(F)(F)F)cc2Cl)ccc1[N+](=O)[O-] (stereo not drawn),inactive,–
Clc1nc(Cl)nc(Cl)n1,inactive,–
O=C1C=CC(=O)C=C1,inactive,–
CCOCN(C(=O)CCl)c1c(C)cccc1CC,54.5 µM (active),–
C=CCc1ccc(OC)cc1,inactive,–
